From PubChem BioAssay come the findings set out here.

Values without a mark were called inactive. Inconclusive results are not listed. The source made the active and inactive calls.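 The calls were made as follows, unless noted: active = inhibition over a set limit, the all-compound mean plus 3 SD, in both replicate runs; inconclusive = over that limit in just one replicate run; inactive = at or under that limit in both runs.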

In general, viability refers to a per cent measure of how many cells are alive, often set against a control. In general, inhibition refers to the change of the read-out against control, counted positive when it falls.

One assay can be described thus: viability of PTEN-null HCT116 cells – cell-based, HCT116 clonal line, CellTiter-Glo, pilot screen (AID 824;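 active = viability at or below 27.92% in each of two runs, the all-compound median minus 4 SD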;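 also: 0% = 20 µM Hyamine control and 100% = vehicle cell control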). As to conditions: HCT116 PTEN-deleted viability, 60 h, at 10 µM, stronger effect = lower value.
Consider `COc1ccccc1C1CC(c2ccc(Cl)cc2Cl)Nc2nc(N)nn21` (configuration not stated), for which the viability is 85%. Regarding `COc1ccc(Cl)cc1N1C(=O)C2CCCN2C1c1ccc(F)c(F)c1` (configuration not stated), the viability is 92.7%.

Take `Cc1ccc(-c2nc(-c3ccccn3)no2)cc1`: the viability was 24.4% (active). As to `O=C(CN(C1CCCCC1)S(=O)(=O)c1ccccc1)N1CCCC1`, the viability is 100%.

As to `Cc1ccc(N2C(=O)Nc3ccc(Br)cc3C2(O)C(=O)NCCCN(C)C)cc1C` (configuration not stated), the viability was 98.7%. As to `Cc1cccc(C2CC(c3ccccc3)Nc3ncnn32)c1` (configuration not stated), the viability was 93.8%. With `CCNC(=O)CN(C1CCCCC1)S(=O)(=O)c1ccc(F)cc1`, the viability is 91%.

A further assay in a line: RAM pathway blockade in budding yeast – dse1pr::URA3 reporter, 5-FOA selection, pilot screen (AID 869).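 Also: 0% = DMSO wells with no growth and 100% = 10 µM 1-NA-PP1 with full growth; RAM network block rescues cells from 5-FOA so hits raise OD615 growth.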 The note with it: S. cerevisiae dse1pr::URA3 5-FOA growth, OD615, 2 d; at 10 µM; stronger effect = higher value; strain carries analog-sensitive mutant Cbk1 kinase.
`O=C(NCc1ccco1)c1ccc(CN2CCOCC2)cc1`: the inhibition was 2.41%. Turning to `CSc1nc2c(cnn2-c2ccc(C)c(C)c2)c(=O)[nH]1`, the inhibition was 2.08%. For `O=C(CSc1oc(-c2ccc(F)cc2)nc1S(=O)(=O)c1ccc(F)cc1)NCC1CCCO1` (configuration not stated), the inhibition was 1.05%. The same measure, in the same setting: next, `CCc1nnc(NC(=O)c2ccc(S(=O)(=O)N(CC)CC)cc2)s1`: 1.52%. For the molecule `CCOc1ccc(-c2cc(CCCC(=O)Nc3cccc(OC)c3)no2)cc1`, the inhibition was 3.28%. Take `CSc1nc(N2CCN(CCO)CC2)c2sc3nc(-c4ccco4)c4c(c3c2n1)CCC4`: the inhibition was -1.67%. In the case of `O=C(O)c1ccc(N2C(=O)CC(Cc3ccccc3)C2=O)cc1` (configuration not stated), the inhibition is -0.025%. For `Cc1ccc(Cl)cc1N1CCN(C(=O)c2cc3c(=O)n(C)c4ccccc4c3n2C)CC1`, the inhibition is 1.74%. As to `Cn1nc(-c2ccc(Cl)cc2)c2cc(C(=O)NCCN3CCOCC3)sc21`, the inhibition was 0.45%. With `COc1cccc(C(=O)Nc2nnc(-c3ccc(Cl)cc3)o2)c1`, the inhibition is 1.6%. For `O=C(Nc1nnc(-c2cccs2)o1)c1cccc(F)c1`, the inhibition was 0.745%.

With `COc1cc(OC)cc(C(=O)Nc2cccc(C(C)=O)c2)c1`, the inhibition is 1.7%. In the case of `CC1=C(C(=O)OCc2ccc3c(c2)OCO3)C(c2ccccc2)NC(=O)N1` (configuration not stated), the inhibition was 1.81%. The same measure, in the same setting: next, `COc1ccc(OC)c(NC(=O)C(CC(C)C)NC(=O)C2CCCCC2)c1` (configuration not stated): 1.02%; `CCn1c(=O)c(=O)[nH]c2cc(C(=O)NC3CCCc4ccccc43)ccc21` (configuration not stated): 1.7%; `c1coc(CNc2c3c(nc4ccccc24)CCC3)c1`: -0.205%. Still for that read-out and setting: next, `O=C(Nc1nnc(-c2cccs2)o1)c1cccc(Oc2ccccc2)c1`: 1.83%; `COc1cc2c(cc1OC)C(c1cccs1)NCC2` (configuration not stated): 0.41%; `COc1ccc(CCNC(=O)c2oc3ccc(S(=O)(=O)N4CCOCC4)cc3c2C)cc1OC`: 1.17%. With `CCOc1ccc2nc3ccc4[nH]onc4c3c2c1`, the inhibition is 2.8%. In the case of `Cc1nc(N2CCN(Cc3ccc4c(c3)OCO4)CC2)c2oc3ccccc3c2n1`, the inhibition is 2%.

Regarding `COc1ccccc1C1CC(c2ccc(Cl)cc2Cl)Nc2nc(N)nn21` (configuration not stated), the inhibition is 1.62%. Take `COc1ccc(Cl)cc1N1C(=O)C2CCCN2C1c1ccc(F)c(F)c1` (configuration not stated): the inhibition is 1.33%. As for `Cc1ccc(-c2nc(-c3ccccn3)no2)cc1`, the inhibition is -0.485%. Consider `CCOC(=O)C1=C(C)N=c2s/c(=C\c3ccncc3)c(=O)n2C1c1ccc2c(c1)OCO2` (configuration not stated), for which the inhibition is 3.46%. `CN1C(=O)C(O)(CC(=O)c2ccccn2)c2cc(Br)ccc21` (configuration not stated): the inhibition was 0.9%. Turning to `O=C(CCS(=O)(=O)c1ccccc1)Nc1nc2c(s1)CCCC2`, the inhibition is 0.495%. Turning to `O=C(CN(C1CCCCC1)S(=O)(=O)c1ccccc1)N1CCCC1`, the inhibition was 0.885%. With `Cc1ccccc1CN1C(=O)C(O)(CC(=O)c2ccncc2)c2ccccc21` (configuration not stated), the inhibition was 1.28%. Still for that read-out and setting: next, `CCN1CCN(c2cc(C)c3cc(NC(=O)c4ccc(Br)o4)ccc3n2)CC1`: 1.75%; `Cc1ccc(N2C(=O)Nc3ccc(Br)cc3C2(O)C(=O)NCCCN(C)C)cc1C` (configuration not stated): 0.615%.

As for `COc1ccc(NC(=O)NCCCN2CCN(c3cc(C)ccc3C)CC2)cc1`, the inhibition is 0.485%. With `Cc1cccc(C2CC(c3ccccc3)Nc3ncnn32)c1` (configuration not stated), the inhibition was 1.7%. `COc1ccc(S(=O)(=O)Cc2ccc(C(=O)N3CCN(c4ccc(Cl)cc4)CC3)o2)cc1`: the inhibition was 0.375%. For `O=C(CSc1nc(-c2ccco2)cc(C(F)(F)F)n1)Nc1ccc(C(=O)N2CCCCC2)cc1`, the inhibition was 1.97%. `Cn1c(C(=O)NC2CCCCCC2)cc2c(=O)n(C)c3ccccc3c21`: the inhibition was 1.1%. As for `CCNC(=O)CN(C1CCCCC1)S(=O)(=O)c1ccc(F)cc1`, the inhibition was 3.43%. Take `COc1cc(C(=O)N2CCN(c3ccc(C)cc3C)CC2)cc(OC)c1OC`: the inhibition is 0.135%. Still for that read-out and setting: the figure for `Cc1cc(N2CCN(S(=O)(=O)c3ccc(Cl)cc3)CC2)c2ccccc2n1` is -0.15%. `OC(COc1ccc(C2C=CCC2)cc1)CN1CCCCC1` (configuration not stated): the inhibition is 1.75%.
